Measurements from PubChem BioAssay (NCATS).
Records with an inconclusive call do not appear. A call without a number means that no potency is given here. Values without a mark were called inactive. Active and inactive are the calls of the source. Calls follow the shape of the dose curve; as a rule, active = well fitted curve in the direction sought with a large enough effect; inconclusive = small, poorly fitted or top-dose-only effect, or another doubt; inactive = no such curve, though single readings can be large; an effect the other way counts as inactive or inconclusive. Where a SMILES comes first, the peptide text is derived from it. [ ]: non-standard residue; d: D form. pGlu = O=C1CC[C@@H](C(=O)O)N1

Tests used:
[1] = tested on: Zika virus NS2B-NS3 protease; assay: Primary screen GU AMC qHTS for Zika virus inhibitors (AID 1347154); also: nearly all actives have a fitted effect of over 70% in size; also: potency is read from the fitted curve at half-maximal effect
Method in brief: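 Unlinked Zika NS2B hydrophilic domain/NS3 protease domain noncovalent complex (25 nM final) in 10 mM Tris-HCl pH 8.0, 0.01% Tween 20, with AMC peptide substrate. Fluorescence (ex 340, em 450 nm) change over 15 min, room temperature; percent inhibition fitted to 4-parameter Hill equation.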

[2] = tested on: Zika virus NS2B-NS3 protease (unlinked complex); assay: Primary screen GU Rhodamine qHTS for Zika virus inhibitors: Unlinked NS2B-NS3 protease assay (AID 1347159); also: nearly all actives have a fitted effect of over 60% in size
Method in brief: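 Enzyme 25 nM in Tris-HCl pH 8.0 + 0.01% Tween 20; compounds up to 114 microM, 15 min RT dark; + Rhod110 substrate 1.5 microM; read t0 and 15 min; delta fluorescence → % inhibition → 4-parameter Hill fit.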

[3] = tested on: Zika virus NS2B-NS3 protease (linked construct); assay: Primary screen NINDS Rhodamine qHTS for Zika virus inhibitors (AID 1347160); settings: outcome: dose series up to 57.1 µM unless noted; also: nearly all actives have a fitted effect of over 55% in size
Method in brief: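 Enzyme (25 nM, linked NS2B-NS3) was preincubated 15 min with compound in 10 mM Tris-HCl pH 8.0, 0.01% Tween 20. Rhodamine110 substrate (1.5 microM) was then added and fluorescence read at start and after 15 min.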

Question: CCC[C@H](N[C@@H](C)C(=O)N1[C@H](C(=O)O)C[C@@H]2CCCC[C@@H]21)C(=O)OCC was tested. Which Potency [1] did it give?
Answer: inactive

Question: For O=C(O)C1CCC1, which Potency [1] is on record?
Answer: inactive

Question: For CCCc1c2oc(C(=O)O)cc(=O)c2cc2c(=O)cc(C(=O)O)n(CC)c12, which Potency [1] is on record?
Answer: inactive

Question: Which Potency [1] does the source give for O=C(Nc1ccc(Cl)cc1)Nc1ccc(Cl)c(Cl)c1 here?
Answer: inactive

Question: With OCc1cccnc1 as the compound, how does the Potency [1] read?
Answer: inactive

Question: With C[C@@H]1CCC[C@H](C)N1CCCC(O)(c1ccccc1)c1ccccn1 (some centres undefined) as the compound, how does the Potency [1] read?
Answer: inactive

Question: With CN(C)CCCOC1(Cc2ccccc2)CCCCCC1 as the compound, how does the Potency [1] read?
Answer: inactive

Question: How did the Potency [1] turn out when CN(C)CCOC1=Cc2ccccc2Sc2ccc(Cl)cc21 was run?
Answer: inactive

Question: For CCOC(=O)c1ccc(O)c(O)c1, which Potency [1] is on record?
Answer: inactive

Question: C[N+]1(C)CCC(OC(=O)C(O)(c2ccccc2)C2CCCC2)C1 (centres undefined) was tested. Which Potency [1] did it give?
Answer: inactive

Question: How did the Potency [1] turn out when CC(C(=O)O)c1ccc(/C=C2\CCCCC2=O)cc1 (centres undefined) was run?
Answer: inactive

Question: And the Potency [2]?
Answer: inactive

Question: What about the outcome [3] of the same compound?
Answer: inactive

Question: With Cc1cc(C(C)(C)C)c(O)c(C(C)(C)C)c1 as the compound, how does the Potency [1] read?
Answer: inactive

Question: How did the activity change, negative = inhibition [1] turn out when CC1CN(c2cc3c(cc2F)c(=O)c(C(=O)O)cn3-c2ccc(F)cc2F)CCN1 (centres undefined) was run?
Answer: -3.57% [at 4.99 µM]

Question: What about the Potency [2] of the same compound?
Answer: inactive

Question: With CC(=O)Oc1ccc(C2(c3ccc(OC(C)=O)cc3)Oc3ccccc3NC2=O)cc1 as the compound, how does the Potency [1] read?
Answer: inactive

Question: And the Potency [2]?
Answer: inactive

Question: And the outcome [3]?
Answer: inactive

Question: With CCCCCOc1ccccc1/C(=C\SC)n1ccnc1 as the compound, how does the Potency [1] read?
Answer: inactive

Question: What does the source list for CC1c2ccccc2CN1NC(=O)c1ccc(Cl)c(S(N)(=O)=O)c1 (centres undefined)?
Answer: Potency [1]: inactive; Potency [2]: inactive; outcome [3]: inactive

Question: With CCOC(=O)c1ccc(NC(=O)CN2CCCCC2)cc1 as the compound, how does the Potency [1] read?
Answer: inactive

Question: And the Potency [2]?
Answer: inactive

Question: And the outcome [3]?
Answer: inactive

Question: What does the source list for O=C1[C@@H]2[C@H]3CC[C@H](C3)[C@@H]2C(=O)N1CCCCN1CCN(c2ncccn2)CC1?
Answer: Potency [1]: inactive; Potency [2]: inactive; outcome [3]: inactive

Question: For COc1ccc2cc(C=O)ccc2c1, which Potency [1] is on record?
Answer: 31.6 µM (active)

Question: What does the source list for CC(C)(C)c1nnc(NS(=O)(=O)c2ccccc2)s1?
Answer: Potency [1]: inactive; Potency [2]: inactive; outcome [3]: inactive

Question: What does the source list for CC(=O)[C@H]1CC[C@H]2[C@@H]3C=CC4=CC(=O)CC[C@@]4(C)[C@@H]3CC[C@]12C?
Answer: Potency [1]: inactive; Potency [2]: inactive; outcome [3]: inactive

Question: How did the Potency [1] turn out when COc1ccc2c(c1)c(CC(=O)OC/C=C(\C)CC/C=C(\C)CCC=C(C)C)c(C)n2C(=O)c1ccc(Cl)cc1 was run?
Answer: inactive

Question: Which Potency [1] does the source give for COc1cc(OC)nc(O[C@H](C(=O)O)C(OC)(c2ccccc2)c2ccccc2)n1 here?
Answer: inactive

Question: With Nc1ncnc2n[nH]c(Nc3ccc(F)cc3)c12 as the compound, how does the Potency [1] read?
Answer: inactive

Question: And the Potency [2]?
Answer: inactive

Question: What about the outcome [3] of the same compound?
Answer: inactive

Question: Which results are given for CN1CCC(N(Cc2cccs2)c2ccccc2)CC1?
Answer: Potency [1]: inactive; Potency [2]: inactive; outcome [3]: inactive

Question: Which Potency [1] does the source give for CCCCCCCCCCCCCCCCCCNC(=O)OC1CCN(C(=O)OC[C@H](COC(=O)N(Cc2cccc[n+]2CC)C(=O)c2ccccc2OC)OC)CC1 here?
Answer: inactive

Question: For Cc1cccc(N(C)C(=S)Oc2ccc3c(c2)CCC3)c1, which Potency [1] is on record?
Answer: inactive

Question: What about the Potency [2] of the same compound?
Answer: inactive

Question: What about the outcome [3] of the same compound?
Answer: inactive

Question: For COCCc1ccc(OCC2CO2)cc1 (centres undefined), which Potency [1] is on record?
Answer: inactive

Question: COc1cc(C(=O)OC(COCCC(C)C)CN2CCOCC2)cc(OC)c1OC (centres undefined) was tested. Which Potency [1] did it give?
Answer: inactive

Question: And the Potency [2]?
Answer: inactive

Question: And the outcome [3]?
Answer: inactive

Question: How did the Potency [1] turn out when CCC(C(=O)NC(=O)NC(C)=O)c1ccccc1 (centres undefined) was run?
Answer: inactive

Question: And the Potency [2]?
Answer: inactive

Question: And the outcome [3]?
Answer: inactive

Question: With CCN1CCN(c2cc(-c3ccc(F)cc3)c3c(n2)CCCCCC3)CC1 as the compound, how does the Potency [1] read?
Answer: inactive

Question: And the Potency [2]?
Answer: inactive

Question: And the outcome [3]?
Answer: inactive

Question: Which Potency [1] does the source give for O=C(CCC1CCN(Cc2ccccc2)CC1)c1ccc2c(c1)NCCCC2 here?
Answer: inactive

Question: And the Potency [2]?
Answer: inactive

Question: What about the outcome [3] of the same compound?
Answer: inactive

Question: What does the source list for O=C(O)Cc1ccccc1Oc1ccc(Cl)cc1Cl?
Answer: Potency [1]: inactive; Potency [2]: inactive; outcome [3]: inactive

Question: Which Potency [1] does the source give for C=C(C)C(=O)OCC(O)CO (centres undefined) here?
Answer: inactive

Question: Which Potency [1] does the source give for CCNC(=O)[C@@H]1CCCN1C(=O)[C@H](CCCN=C(N)N)NC(=O)[C@H](CC(C)C)NC(=O)CNC(=O)[C@H](Cc1ccc(O)cc1)NC(=O)[C@H](CO)NC(=O)[C@H](Cc1c[nH]c2ccccc12)NC(=O)[C@H](Cc1cnc[nH]1)NC(=O)[C@@H]1CCC(=O)N1 ([pGlu]HWSYGLRP-NHEt) here?
Answer: inactive

Question: For CCN1C(=O)c2ccccc2C1Nc1ccc(OCCN2CCCCC2)cc1 (centres undefined), which Potency [1] is on record?
Answer: inactive

Question: And the Potency [2]?
Answer: inactive

Question: What about the outcome [3] of the same compound?
Answer: inactive
